Assay outcomes deposited in PubChem BioAssay by Sanford-Burnham Center for Chemical Genomics.
An excerpt weighted towards active compounds, which were near 1.8% of everything screened.
UBC9 SUMO inh = blocks human SUMOylation mediated by UBC9; P63279; AID 2006; HTRF SUMOylation assay, SAE1/SAE2 + UBC9, in vitro; 290,000 tested, 0.36% active; inhibition, % at 35 µM; in the data active = inhibition above about 50%, passing the limit was not always enough
Target sequence (P63279 whole entry, looked up): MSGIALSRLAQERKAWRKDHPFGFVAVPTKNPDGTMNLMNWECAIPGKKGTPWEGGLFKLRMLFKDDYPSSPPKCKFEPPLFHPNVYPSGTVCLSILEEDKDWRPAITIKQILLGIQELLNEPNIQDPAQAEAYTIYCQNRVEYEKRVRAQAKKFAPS
PHOSPHO1 inh = inhibitors of human PHOSPHO1 phosphatase; inhibition, % at 13.3 µM; 290,000 tested, 1.1% active; recombinant PHOSPHO1, absorbance phosphatase assay; Q8TCT1; in the data active = inhibition above about 60%
Target sequence (Q8TCT1 whole entry, looked up): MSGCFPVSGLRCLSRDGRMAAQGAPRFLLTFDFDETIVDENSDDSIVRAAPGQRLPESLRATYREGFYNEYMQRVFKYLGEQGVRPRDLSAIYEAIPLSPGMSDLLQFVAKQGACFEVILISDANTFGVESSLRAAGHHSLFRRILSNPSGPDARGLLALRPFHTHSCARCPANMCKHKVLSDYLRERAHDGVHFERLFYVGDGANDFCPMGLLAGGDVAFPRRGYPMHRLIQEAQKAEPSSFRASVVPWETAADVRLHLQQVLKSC
pCIP destab = lowers stability of the mouse p/CIP coactivator protein; Q05BA5; F442A p/CIP-EGFP cells, EGFP fluorescence, 16 h; decrease of EGFP signal, % at 10 µM; 290,000 tested, 0.01% active;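 active = EGFP signal decrease of at least 30% at 10 µM or well 3 SD below plate mean, unless failing retest; inactive = the rest, including hits failing retest or dose response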
NadD block = NadD (S. aureus) enzyme inhibition. purified NadD enzyme, colorimetric absorbance read-out. inhibition, % at 20 µM. 360,000 tested, 0.78% active; in the data active = inhibition above about 26%
NadD conf = NadD (S. aureus) inhibition, single concentration confirmation | shares compounds with NadD block | purified S. aureus NadD, colorimetric enzyme assay | inhibition, % at 20 µM | 2,000 tested, 13% active | AID 624309; in the data active = inhibition mostly above about 42%, no sharp cut-off; inactive = mostly below about 42%
* marks the source's active call; other numbers are inactive results; nt = no result given.

SMILES | UBC9 SUMO inh | PHOSPHO1 inh | pCIP destab | NadD block | NadD conf
CCc1nnc(NC(=O)c2cc(-c3ccco3)nc3ccccc23)s1 | 67* | 16 | -8 | 81* | 44
CCCCNc1c2c3c(cccc3n(C)c1=O)C(=O)c1ccccc1-2 | 25 | -26 | -7 | -1 | nt
Cc1ccc(-c2cc(C(F)F)n3ncc(C(=O)Nc4c(C)nn(Cc5c(Cl)cccc5Cl)c4C)c3n2)cc1 | 28 | -5 | -5 | 32* | 0
COC(=O)c1cccc(-n2c(=O)n(Cc3ccccc3)c(=O)c3[nH]cnc32)c1C | 14 | nt | -7 | -3 | nt
COCCNC(=O)c1cnn2c(C(F)F)cc(-c3ccc(C)cc3)nc12 | 7 | 4 | 16 | 11 | nt
N#Cc1c(N)nc2c(c1-c1cccnc1)CCCCC2 | 7 | 5 | -4 | 7 | nt
CC1=Nn2c(nnc2-c2cc(-c3ccccc3)n[nH]2)SC1 | 12 | -20 | -2 | 7 | nt
CC(=O)Oc1ccc(C(=O)[C@H]2[C@H]3C(=O)N(c4cccc5ccccc45)C(=O)[C@H]3[C@@H]3C=CC=NN32)cc1 | 9 | 19 | 7 | 45* | 24
COc1ccc(/C=C/C(=O)NC(=S)Nc2ccc(S(=O)(=O)Nc3cc(OC)ncn3)cc2)cc1 | 22 | 14 | 8 | 54* | 35
O=C(CSc1ncnc2scc(-c3ccccc3)c12)N1CCN(Cc2ccc3c(c2)OCO3)CC1 | -34 | -2 | -10 | 38* | 15
Cc1ccc(NC(=S)NC(=O)C2CCCCC2)c(Br)c1 | nt | nt | nt | 0 | nt
COc1ccc(C2CC(c3ccccc3)=NN2C(=O)CN2N=NC3C(=O)N(c4cccc(F)c4)C(=O)C32)cc1 (centres undefined) | 17 | -4 | -3 | 40* | 8
Cc1ccc(-c2csc(Cc3nc(-c4ccc5c(c4)CCC(=O)N5)cs3)n2)cc1 | 12 | 8 | -8 | 33* | 19
CCc1nnc(NS(=O)(=O)c2ccc(NC(=S)NC(=O)/C=C/c3ccc([N+](=O)[O-])cc3)cc2)s1 | 19 | 27 | -4 | 7 | nt
O=C(CN1C(=O)NC2(CCCCCCC2)C1=O)NCc1ccc2c(c1)OCO2 | 4 | 30 | 2 | -4 | nt
O=C(N/N=C/c1cccc(F)c1)c1cc(-c2ccco2)nc2ccccc12 | 79* | 44 | -3 | 52* | 81*
COc1ccc(OCCN2CCCC2)cc1Nc1nnc(Cl)c(Nc2ccccc2S(C)(=O)=O)n1 | nt | nt | nt | 10 | nt
CCOC(=O)[C@]12CCC=C1N(Cc1cccc3ccccc13)C(=O)[C@H](CC(=O)N1CCOCC1)C2 | nt | nt | nt | 4 | nt
CCCn1c(C(C)Nc2nc(-c3cc(Cl)c(N)c(Cl)c3)cs2)nc2cc(Cl)c(N3CCCCC3)cc21 (centres undefined) | -15 | -13 | -194 | 33* | 22
O=C(CSc1nnc2scc(-c3ccccc3)n12)Nc1nsc(-c2ccc(Cl)cc2)n1 | nt | nt | nt | 41* | 10
CC(C)C[C@@H](CN1CCCC1CN1C(=S)NC[C@@H]1Cc1ccc(O)cc1)N1C[C@H](Cc2ccc(O)cc2)N(CC2CCCCCC2)C1=S (some centres undefined) | nt | nt | nt | 55* | 36
O=S(=O)(Nc1cccc(-c2ccc(N3CCCCCC3)nn2)c1)c1cccc(F)c1 | 13 | 16 | -8 | 31* | 21
CCOc1ccc(C=NNc2ccc(S(=O)(=O)Nc3ccccc3C(=O)O)cc2[N+](=O)[O-])cc1 | nt | nt | nt | 34* | 76*
O=C(CSc1nc2c(cnn2-c2ccc(F)cc2)c(=O)[nH]1)N1N=C(c2cccs2)CC1c1ccc(F)cc1 (centres undefined) | 2 | -1 | 11 | 54* | 1
O=C(NCc1cccc(OC(F)(F)F)c1)c1cccc2c1C(=O)c1ccc(-c3ccc(F)cc3OCc3ccccc3)cc1S2(=O)=O | nt | nt | nt | 48* | 33
SMILES | UBC9 SUMO inh | PHOSPHO1 inh | pCIP destab | NadD block | NadD conf
COc1ccc(C(=O)c2sc(Nc3cccc(OC)c3)c(C(=O)Nc3cccc(C)c3C)c2N)cc1 | -4 | 12 | -1 | 36* | -11
OC[C@@H]1CN(Cc2ccccc2)C[C@H](n2cnc3c(N4CCOCC4)ncnc32)O1 | nt | nt | nt | -1 | nt
CCn1c(=Nc2ccc(N3CCOCC3)cc2)ccc2ccccc21 | -4 | -27 | -7 | -4 | nt
COc1cc(/C=N/Nc2ccc([N+](=O)[O-])cc2S(=O)(=O)N2CCOCC2)cc(OC)c1OC | 5 | 9 | -9 | -5 | nt
Cc1ccc2sc(NNC(=O)c3cc(=O)c4ccccc4o3)nc2c1C | -114 | 36 | -19 | 64* | 70*
O=C(Nc1ccc2nc([C@@H]3O[C@H](CO)[C@@H](O)[C@H](O)[C@H]3O)[nH]c2c1)NC(c1ccccc1)c1ccccc1 | nt | nt | nt | 9 | nt
